# Data published in PubChem BioAssay (Tox21).
# Several values for one entry are separate records, joined by “and”; a condition that tells them apart may be missing. Equal entries are not always repeated. Records with an inconclusive call do not appear. Unmarked numbers belong to inactive results. Activity calls are given as the source filed them. The call rests on the fitted dose curve; in most records, active means well fitted curve in the direction sought with a large enough effect in the repeat runs; inconclusive means weak or mixed curves; inactive means no such curve, though single readings can be large; an effect the other way counts as inactive or inconclusive.
# Experiment: qHTS assay to identify small molecule antagonists of the retinoid acid receptor (RAR) signaling pathway - cell viability counter screen (AID 1159551); further: nearly all actives have a fitted effect of over 35% in size
# Details: C3RL4 cells viability, ATP luminescence (CellTiter-Glo), 6 h; series mostly up to 92.4 µM; activity change, negative = cytotoxicity: at the top concentration
# How it was run: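 ATP-based viability, C3RL4 cells, 6 h at 37 C with 1 uM final retinol co-added after compound; luminescence read 30 min post CellTiter-Glo, RT.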
# On the % scale 0 is the no-effect control and ±100 the full control effect; potency means the concentration at half of the fitted maximal effect.
Compound,"activity change, negative = cytotoxicity",Potency
COc1cc2nc(N3CCN(C(=O)C4COc5ccccc5O4)CC3)nc(N)c2cc1OC (stereo unspecified),-4.76% [at 42.5 µM],
CCCOC(C(=O)OC1CCN(C)CC1)(c1ccccc1)c1ccccc1,-3.34% [at 42.5 µM],
C[N+](C)(C)CCOC(=O)CCC(=O)OCC[N+](C)(C)C,1.37% [at 42.5 µM],
CN(C)CCCN1c2ccccc2Sc2ccccc21,0.0854% [at 42.5 µM],
CC(=O)NO,-0.776% [at 42.5 µM],
NC(N)=NCCC[C@H](N)C(=O)O,-0.0145% [at 8.39 µM],
O=C(O)c1ccccc1Cl,-1.32%,
COCCCN1CCC(NC(=O)c2cc(Cl)c(N)c3c2OCC3)CC1,-2.01% [at 42.5 µM],
CCCNCC(O)COc1ccccc1C(=O)CCc1ccccc1 (stereo unspecified),-1.44% [at 42.5 µM],
CN1CCC(=C2c3ccccc3Sc3ccccc32)CC1,-2.04% [at 42.5 µM],
O=C1[C@H]2CCCC[C@H]2C(=O)N1CCCCN1CCN(c2nsc3ccccc23)CC1,1.18% [at 42.5 µM],
CNCCCN1c2ccccc2CCc2ccccc21,0.168% [at 42.5 µM],
Brc1c2ccccc2cc2ccccc12,-2.62%,
CC(C)Nc1ccc(NC(C)C)c2c1C(=O)c1ccccc1C2=O,,25.3 µM (active)
CCOC(=O)C(O)c1ccccc1 (stereo unspecified),-0.428% [at 42.5 µM],
C[C@H](CCC(=O)O)[C@H]1CC[C@H]2[C@@H]3CC[C@@H]4C[C@H](O)CC[C@]4(C)[C@H]3C[C@H](O)[C@]12C,-0.688%,
CC(=O)OC[C@H]1O[C@@H](n2ncc(=O)[nH]c2=O)[C@H](OC(C)=O)[C@@H]1OC(C)=O,2.58% [at 42.5 µM],
CC(C)(O)c1ccc(CNC(=O)c2cccnc2Oc2ccc(F)cc2)cc1,0.124%,
CC(C)C[C@H]1C(=O)N2CCC[C@H]2[C@]2(O)O[C@](NC(=O)[C@@H]3C=C4c5cccc6[nH]c(Br)c(c56)C[C@H]4N(C)C3)(C(C)C)C(=O)N12,5.61% [at 42.5 µM],
C/C=C(/C(=C/C)c1ccc(OC(C)=O)cc1)c1ccc(OC(C)=O)cc1,2.98% [at 42.5 µM],
OCc1cc(C(O)CNCCCCCCOCCCCc2ccccc2)ccc1O (stereo unspecified),-7.15% [at 42.5 µM],
Nc1cc(C(=O)O)c(O)c(S(=O)(=O)O)c1,-3.41%,
O=[N+]([O-])c1cccc(S(=O)(=O)O)c1,-1.83%,
CC(=O)c1ccc2c(c1)N(CCCN(C)C)c1ccccc1S2,-0.293% [at 42.5 µM],
Cc1oc(-c2ccccc2)nc1CCOc1cccc2c1ccn2CCC(=O)O,-0.0216%,
Brc1c2ccccc2c(Br)c2ccccc12,11.4% [at 8.39 µM],
CCCCCCCCCCO[C@@H]1O[C@H](CO)[C@@H](O)[C@H](O)[C@H]1O,-1.06%,
CCC(C)c1cc(C(C)(C)C)c(O)c(C(C)(C)C)c1 (stereo unspecified),-7.73%,
COc1ccc(S(=O)(=O)N2C(=O)[C@@](c3ccccc3OC)(N3C[C@H](O)C[C@H]3C(=O)N(C)C)c3cc(Cl)ccc32)c(OC)c1,6.4%,
O=C(O)C1(C(=O)Nc2ccc(Cl)cc2Cl)CC1,1.79%,

# Experiment: qHTS assay to identify small molecule antagonists of the retinoic acid receptor (RAR) signaling pathway (AID 1159552; further: nearly all actives have a fitted effect of over 50% in size)
# Details: C3RL4 RARE luciferase reporter, retinol-stimulated, 6 h; series mostly up to 92.4 µM; activity, negative = inhibition: at the top concentration
# How it was run: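 Luminescent RARE reporter read-out in C3RL4 cells: 6 hr co-treatment at 37 C of test compounds with retinol at 1 uM final. Cells plated overnight beforehand; luciferase reagent incubated 30 min at room temperature before reading.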
Compound,"activity, negative = inhibition",Potency
COc1cc2nc(N3CCN(C(=O)C4COc5ccccc5O4)CC3)nc(N)c2cc1OC (stereo unspecified),-14.7% [at 42.5 µM],
NC(N)=NCCC[C@H](N)C(=O)O,5.45% [at 8.39 µM],
C=CC(=O)OCCOCCOC(=O)C=C,,48.8 µM (active)
COCCCN1CCC(NC(=O)c2cc(Cl)c(N)c3c2OCC3)CC1,-7.83% [at 42.5 µM],
C=CC(=O)OCCOc1ccccc1,,48.5 µM (active)
C[C@H](CCC(=O)O)[C@H]1CC[C@H]2[C@@H]3CC[C@@H]4C[C@H](O)CC[C@]4(C)[C@H]3C[C@H](O)[C@]12C,-0.786%,
CC(=O)OC[C@H]1O[C@@H](n2ncc(=O)[nH]c2=O)[C@H](OC(C)=O)[C@@H]1OC(C)=O,-1.58% [at 42.5 µM],
Cc1oc(-c2ccccc2)nc1CCOc1cccc2c1ccn2CCC(=O)O,1.58%,
C=CC(=O)OCCOCCOCCOCCOC(=O)C=C,,48.8 µM (active) and 42.9 µM (active)

# Experiment: qHTS assay to identify small molecule agonists of the retinoic acid receptor (RAR) signaling pathway (AID 1159553)
# Details: C3RL4 RARE luciferase reporter, agonist, 6 h; series mostly up to 73.3 µM; activation: at the top concentration
# How it was run: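 Quantitative high-throughput format: the Tox21 10K library was tested on C3RL4 RARE-luciferase cells for 6 hr at 37 C and 5% CO2, with luminescence measured after a 30 min room-temperature reagent step.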
Compound,activation,Potency
COc1cc2nc(N3CCN(C(=O)C4COc5ccccc5O4)CC3)nc(N)c2cc1OC (stereo unspecified),-4%,
CCCOC(C(=O)OC1CCN(C)CC1)(c1ccccc1)c1ccccc1,-7.03%,
C[N+](C)(C)CCOC(=O)CCC(=O)OCC[N+](C)(C)C,2.01%,
CN(C)CCCN1c2ccccc2Sc2ccccc21,-10.6%,
CC(=O)NO,-8.42%,
NC(N)=NCCC[C@H](N)C(=O)O,0.0873% [at 8.36 µM],
O=C(O)c1ccccc1Cl,0.361%,
O=C(Nc1ccccc1)c1ccccc1O,,8.63 µM (active)
COCCCN1CCC(NC(=O)c2cc(Cl)c(N)c3c2OCC3)CC1,0.522%,
CCN(CC)CCOC(=O)C(c1ccccc1)C1CCCCC1 (stereo unspecified),-0.44%,
CN1CCC(=C2c3ccccc3Sc3ccccc32)CC1,-12.4%,
O=C1[C@H]2CCCC[C@H]2C(=O)N1CCCCN1CCN(c2nsc3ccccc23)CC1,-0.5%,
Brc1c2ccccc2cc2ccccc12,3.45% [at 94.8 µM],
CC(C)Nc1ccc(NC(C)C)c2c1C(=O)c1ccccc1C2=O,-11.4%,
C=CC(=O)OCCOc1ccccc1,0.586%,
CCOC(=O)C(O)c1ccccc1 (stereo unspecified),0.176%,

Compound,activation,Potency
C[C@H](CCC(=O)O)[C@H]1CC[C@H]2[C@@H]3CC[C@@H]4C[C@H](O)CC[C@]4(C)[C@H]3C[C@H](O)[C@]12C,-9.44% [at 94.8 µM],
CC(=O)OC[C@H]1O[C@@H](n2ncc(=O)[nH]c2=O)[C@H](OC(C)=O)[C@@H]1OC(C)=O,0.438%,
CC(C)(O)c1ccc(CNC(=O)c2cccnc2Oc2ccc(F)cc2)cc1,1.37%,
CC(C)C[C@H]1C(=O)N2CCC[C@H]2[C@]2(O)O[C@](NC(=O)[C@@H]3C=C4c5cccc6[nH]c(Br)c(c56)C[C@H]4N(C)C3)(C(C)C)C(=O)N12,3.65% [at 34.3 µM],
C/C=C(/C(=C/C)c1ccc(OC(C)=O)cc1)c1ccc(OC(C)=O)cc1,-6.55%,
OCc1cc(C(O)CNCCCCCCOCCCCc2ccccc2)ccc1O (stereo unspecified),-4.3%,
Nc1cc(C(=O)O)c(O)c(S(=O)(=O)O)c1,1.77%,
O=[N+]([O-])c1cccc(S(=O)(=O)O)c1,-5.04% [at 94.8 µM],
CC(=O)c1ccc2c(c1)N(CCCN(C)C)c1ccccc1S2,-11%,
Cc1oc(-c2ccccc2)nc1CCOc1cccc2c1ccn2CCC(=O)O,-1.71%,
Brc1c2ccccc2c(Br)c2ccccc12,-1.37% [at 8.36 µM],
CCCCCCCCCCO[C@@H]1O[C@H](CO)[C@@H](O)[C@H](O)[C@H]1O,-0.333%,
CCC(C)c1cc(C(C)(C)C)c(O)c(C(C)(C)C)c1 (stereo unspecified),0.413%,
COc1ccc(S(=O)(=O)N2C(=O)[C@@](c3ccccc3OC)(N3C[C@H](O)C[C@H]3C(=O)N(C)C)c3cc(Cl)ccc32)c(OC)c1,-13.8%,
C=CC(=O)OCCOCCOCCOCCOC(=O)C=C,,19.4 µM (active) and 17.1 µM (active)
O=C(O)C1(C(=O)Nc2ccc(Cl)cc2Cl)CC1,,6.11 µM (active)
